# According to PubChem BioAssay (NCATS):
# Records with an inconclusive call do not appear. Entries that show only a call come without a potency. Calls of active or inactive are those of the source. The call rests on the fitted dose curve; in most records, active means well fitted cell-killing curve with a large enough effect; inconclusive means small, poorly fitted or top-dose-only effect; inactive means flat fitted curve, though single readings scatter.
# Experiment: Cell Viability - LYMP2-025 (AID 976)
# Details: LYMP2-025 lymphoblastoid cell viability; series mostly up to 92.2 µM
# Procedure, shortened: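 Luminescent ATP readout after 24 hr treatment of a human lymphoblastoid line (LYMP2-025, 2500 cells/well, 37 C). Reagent developed 30 min at room temperature; AC50 fitted with the Hill equation.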
row,SMILES,Potency
1,O=C(O)C(Br)Br,inactive
2,Cc1ccc(OP(=O)(Oc2ccc(C)cc2)Oc2ccc(C)cc2)cc1,inactive
3,Oc1c(Cl)c(Cl)cc(Cl)c1Cl,inactive
4,Nc1ccc(Cc2ccc(N)c(Cl)c2)cc1Cl,inactive
5,CN(C)c1ccc(N(C)C)cc1,inactive
6,Brc1ccc(Oc2ccc(Br)cc2Br)c(Br)c1,inactive
7,O=[N+]([O-])c1c(Cl)c(Cl)c(Cl)c(Cl)c1Cl,inactive
8,ClCC(Cl)Cl,inactive
9,C=CC(=O)OCCO,inactive
10,CC(C)Br,inactive
11,O=[N+]([O-])c1ccc(O)c([N+](=O)[O-])c1,inactive
12,CC(C)[N+](=O)[O-],inactive
13,CCCC[N+](=O)[O-],inactive
14,Cc1cc(-c2cc(C)c(N)c(C)c2)cc(C)c1N,inactive
15,Nc1cc(Cl)ccc1O,inactive
16,CCN(N=O)C(N)=O,inactive
17,N#CC(Cl)(Cl)Cl,inactive
18,CCCCC(CC)COC(=O)c1ccc(C(=O)OCC(CC)CCCC)c(C(=O)OCC(CC)CCCC)c1 (centres undefined),inactive
19,O=C(O)C(Br)CBr (centres undefined),inactive

row,SMILES,Potency
1,Nc1c(Br)cc([N+](=O)[O-])cc1[N+](=O)[O-],inactive
2,O=[N+]([O-])c1ccccc1CCl,inactive
3,Cc1cc(C)cc(OP(=O)(Oc2cc(C)cc(C)c2)Oc2cc(C)cc(C)c2)c1,inactive
4,N#CC(Br)Br,inactive
5,O=C(O)C(Cl)Br (centres undefined),inactive
6,COP(=S)(OC)SCn1nnc2ccccc2c1=O,inactive
7,Nc1ccc([N+](=O)[O-])cc1N,inactive
8,O=C(O)c1cccc(Cl)c1,inactive
9,Cc1cc(N=Nc2ccccc2C)ccc1N,inactive
10,OCCCCO,inactive
11,O=[N+]([O-])c1cc(Cl)c(Cl)c(Cl)c1,inactive
12,CC(C)(COCC1CO1)COCC1CO1 (centres undefined),inactive
13,Cc1ccc2c(c1N)C(=O)c1ccccc1C2=O,inactive
14,COc1ccccc1N,inactive
15,CC(C)(C)OOC(=O)c1ccccc1,inactive
16,c1ccc(N=NNc2ccccc2)cc1,inactive
17,COC(C)(C)C,inactive
18,C(CCOCC1CO1)COCC1CO1 (centres undefined),inactive

# Experiment: Cell Viability - LYMP2-002 (AID 977);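 further: compound exposure lasted 24 h at 37 °C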; further: potency means the concentration at half of the fitted maximal effect
# Details: LYMP2-002 lymphoblastoid cell viability, qHTS; series mostly up to 92.2 µM
# Procedure, shortened: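 Human lymphoblastoid cells, 2500/well, complete medium; 5 h 37 C settle; compound 24 h 37 C; CellTiter-Glo, 30 min RT; luminescence. Decrease in ATP = cytotoxicity; AC50 via Hill equation.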
row,SMILES,Potency
1,O=C(O)C(Br)Br,inactive
2,Cc1ccc(OP(=O)(Oc2ccc(C)cc2)Oc2ccc(C)cc2)cc1,inactive
3,Oc1c(Cl)c(Cl)cc(Cl)c1Cl,inactive
4,Nc1ccc(Cc2ccc(N)c(Cl)c2)cc1Cl,inactive
5,CN(C)c1ccc(N(C)C)cc1,inactive
6,Brc1ccc(Oc2ccc(Br)cc2Br)c(Br)c1,inactive
7,O=[N+]([O-])c1c(Cl)c(Cl)c(Cl)c(Cl)c1Cl,inactive
8,CN1CSC(=S)N(C)C1,31.6 µM (active)
9,ClCC(Cl)Cl,inactive
10,C=CC(=O)OCCO,inactive
11,CC(C)Br,inactive
12,O=[N+]([O-])c1ccc(O)c([N+](=O)[O-])c1,inactive
13,CC(C)[N+](=O)[O-],inactive
14,CCCC[N+](=O)[O-],inactive
15,Cc1cc(-c2cc(C)c(N)c(C)c2)cc(C)c1N,inactive
16,CCN(N=O)C(N)=O,inactive
17,N#CC(Cl)(Cl)Cl,inactive
18,CCCCC(CC)COC(=O)c1ccc(C(=O)OCC(CC)CCCC)c(C(=O)OCC(CC)CCCC)c1 (centres undefined),inactive

row,SMILES,Potency
1,Nc1c(Br)cc([N+](=O)[O-])cc1[N+](=O)[O-],inactive
2,O=[N+]([O-])c1ccccc1CCl,inactive
3,Cc1cc(C)cc(OP(=O)(Oc2cc(C)cc(C)c2)Oc2cc(C)cc(C)c2)c1,inactive
4,O=C(O)C(Cl)Br (centres undefined),inactive
5,COP(=S)(OC)SCn1nnc2ccccc2c1=O,inactive
6,Nc1ccc([N+](=O)[O-])cc1N,inactive
7,O=C(O)c1cccc(Cl)c1,inactive
8,Cc1cc(N=Nc2ccccc2C)ccc1N,inactive
9,OCCCCO,inactive
10,O=[N+]([O-])c1cc(Cl)c(Cl)c(Cl)c1,inactive
11,CC(C)(COCC1CO1)COCC1CO1 (centres undefined),inactive
12,Cc1ccc2c(c1N)C(=O)c1ccccc1C2=O,inactive
13,COc1ccccc1N,inactive
14,CC(C)(C)OOC(=O)c1ccccc1,inactive
15,c1ccc(N=NNc2ccccc2)cc1,inactive
16,COC(C)(C)C,inactive
17,C(CCOCC1CO1)COCC1CO1 (centres undefined),inactive
18,O=[N+]([O-])/C=C/c1ccccc1,39.8 µM (active)

# Experiment: Cell Viability - LYMP2-006 (AID 978); further: nearly all actives have a fitted effect of over 60% in size; further: potency means the concentration at half of the fitted maximal effect
# Details: LYMP2-006 lymphoblastoid cell viability, qHTS; series mostly up to 92.2 µM
# Procedure, shortened: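 Potency values are Hill-fit AC50s for decreases in intracellular ATP (CellTiter-Glo luminescence). LYMP2-006 lymphoblastoid cells, 2500 per well, were exposed to compound in complete culture medium for 24 hr at 37 C.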
row,SMILES,Potency
1,O=C(O)C(Br)Br,inactive
2,Cc1ccc(OP(=O)(Oc2ccc(C)cc2)Oc2ccc(C)cc2)cc1,inactive
3,Oc1c(Cl)c(Cl)cc(Cl)c1Cl,inactive
4,Nc1ccc(Cc2ccc(N)c(Cl)c2)cc1Cl,inactive
5,Brc1ccc(Oc2ccc(Br)cc2Br)c(Br)c1,inactive
6,O=[N+]([O-])c1c(Cl)c(Cl)c(Cl)c(Cl)c1Cl,inactive
7,CN1CSC(=S)N(C)C1,39.8 µM (active)
8,ClCC(Cl)Cl,inactive
9,CC(C)Br,inactive
10,O=[N+]([O-])c1ccc(O)c([N+](=O)[O-])c1,inactive
11,CC(C)[N+](=O)[O-],inactive
12,CCCC[N+](=O)[O-],inactive
13,Cc1cc(-c2cc(C)c(N)c(C)c2)cc(C)c1N,inactive
14,Nc1cc(Cl)ccc1O,inactive
15,CCN(N=O)C(N)=O,inactive
16,N#CC(Cl)(Cl)Cl,inactive
17,CCCCC(CC)COC(=O)c1ccc(C(=O)OCC(CC)CCCC)c(C(=O)OCC(CC)CCCC)c1 (centres undefined),inactive
18,O=C(O)C(Br)CBr (centres undefined),inactive

row,SMILES,Potency
1,Nc1c(Br)cc([N+](=O)[O-])cc1[N+](=O)[O-],inactive
2,Cc1cc(C)cc(OP(=O)(Oc2cc(C)cc(C)c2)Oc2cc(C)cc(C)c2)c1,inactive
3,O=C(O)C(Cl)Br (centres undefined),inactive
4,COP(=S)(OC)SCn1nnc2ccccc2c1=O,inactive
5,Nc1ccc([N+](=O)[O-])cc1N,inactive
6,O=C(O)c1cccc(Cl)c1,inactive
7,Cc1cc(N=Nc2ccccc2C)ccc1N,inactive
8,OCCCCO,inactive
9,O=[N+]([O-])c1cc(Cl)c(Cl)c(Cl)c1,inactive
10,CC(C)(COCC1CO1)COCC1CO1 (centres undefined),inactive
11,Cc1ccc2c(c1N)C(=O)c1ccccc1C2=O,inactive
12,COc1ccccc1N,inactive
13,CC(C)(C)OOC(=O)c1ccccc1,inactive
14,c1ccc(N=NNc2ccccc2)cc1,inactive
15,COC(C)(C)C,inactive
16,C(CCOCC1CO1)COCC1CO1 (centres undefined),inactive
17,CN(C)c1ccc(N)cc1,50.1 µM (active)
18,O=[N+]([O-])/C=C/c1ccccc1,39.8 µM (active)
